± gives the standard deviation of the averaged measurements. The full ranking holds about 4,100 sequences; the median of “relative kcat/Km (krel) vs genomic leader AAAGAU” is about 1.7, and the highest 2% start at about 6.5. The entries come from a sample that favours the highest values as a whole.
Molecular target: T1, E. coli RNase P holoenzyme (M1 P RNA + rnpA protein) (UniProt P0A7Y8)
T1 sequence: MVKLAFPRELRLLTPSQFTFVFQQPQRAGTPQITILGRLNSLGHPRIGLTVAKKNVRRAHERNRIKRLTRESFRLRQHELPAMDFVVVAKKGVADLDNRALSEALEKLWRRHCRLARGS
Test: relative kcat/Km (krel) vs genomic leader AAAGAU (relative (reference leader = 1)); higher = faster RNase P cleavage
Description: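 HTS-Kin: a pool of ptRNA-Met (21C construct) with all 4096 combinations of 5' leader nucleotides N(-6) to N(-1) was processed in vitro by E. coli RNase P (P RNA + rnpA/C5 protein) under multiple-turnover conditions at 37 C, pH 8, 17.5 mM MgCl2. Residual substrate was Illumina-sequenced at several fractions reacted, and relative kcat/Km (krel) was computed by internal competition kinetics, calibrated to the genomic leader (AAAGAU = 1). The listed hexamer is the varied N(-6)..N(-1) leader (DNA letters), and it sits between a fixed 5' stem-loop flank (GCAUGCACGAAAGUGCGUGCUAUGAA) and the mature tRNA-Met starting GGCUACGUAGCUCAGUUGG. Two technical replicates are averaged.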

[1] = fraction of substrate reacted: ~9-10% (9.79% repeat 1, 9.1% repeat 2)
[2] = fraction of substrate reacted: ~13-16% (15.68% repeat 1, 13.17% repeat 2)
[3] = fraction of substrate reacted: ~26-29% (28.66% repeat 1, 26.4% repeat 2)

| Sequence | relative kcat/Km [1] | relative kcat/Km [2] | relative kcat/Km [3] |
| --- | --- | --- | --- |
| CATTAT | 4.62 ± 1.6 | 6.32 ± 1.1 | 8.59 ± 3.6 |
| TCAATT | 2.1 ± 1.1 | 1.92 ± 0.12 | 2.3 ± 0.3 |
| TAAGGT | – | – | 3.06 ± 1.8 |
| GGCGCT | 1.32 ± 0.23 | 0.701 ± 0.31 | 1.43 ± 0.38 |
| ATCGAG | 2.14 ± 2.1 | 1.29 ± 0.12 | 3.85 ± 0.66 |
| ATGCTG | – | – | 0.658 ± 0.54 |
| AACGCA | 2.99 ± 1.6 | 3.18 ± 0.58 | 4.32 ± 1.4 |
| ATCAAG | – | 1.96 ± 0.14 | 3.87 ± 0.91 |
| TGTTAC | 3.59 ± 1.3 | 5.21 ± 1.2 | 8.19 ± 3.8 |
| CTAAAA | 2.15 ± 0.51 | 2.43 ± 0.18 | 2.89 ± 0.88 |
| TCCGGA | 1.02 ± 0.16 | 1.33 ± 0.95 | 1.83 ± 1.3 |
| ATCCCG | 1.67 ± 1.4 | 0.83 ± 0.4 | 1.86 ± 0.023 |
| TGCGAA | 1.78 ± 0.26 | 1.82 ± 0.69 | 2.43 ± 0.68 |
| ACATCT | 2.62 ± 1.1 | 3.25 ± 0.78 | 4.12 ± 1.9 |
| TAATAA | 3.59 ± 2 | 4.41 ± 0.57 | 5.5 ± 2.2 |
| TACAGT | – | – | 2.94 ± 2.7 |
| TTACAC | 4.14 ± 1.9 | 4.92 ± 0.61 | 6.4 ± 2.5 |
| GTACAG | – | – | 1.99 ± 0.4 |
| GGTCGC | 1.81 ± 0.88 | 2.0828 ± 0.002 | 3.37 ± 1.1 |
| AGAGAT | 0.682 ± 0.45 | 1.15 ± 0.6 | 1.75 ± 0.4 |
| TTCCGC | 4.23 ± 1.3 | 5.35 ± 0.93 | 8.49 ± 3.5 |
| ATCATA | 3.61 ± 1.8 | 4.31 ± 0.3 | 5.9 ± 2.2 |
| GGCGCC | 2.72 ± 2.1 | 2.21 ± 0.42 | 3.06 ± 0.78 |
| GCGAGA | 1.04 ± 0.47 | – | 1.63 ± 0.017 |
| AAACGA | 2.12 ± 0.92 | 1.89 ± 0.67 | 2.21 ± 0.41 |

| Sequence | relative kcat/Km [1] | relative kcat/Km [2] | relative kcat/Km [3] |
| --- | --- | --- | --- |
| CATTCA | 2.03 ± 0.96 | 2.26 ± 0.27 | 2.76 ± 0.83 |
| GGTTGG | – | – | 1.05 ± 0.77 |
| ACCGAC | 2.3 ± 2.1 | 3.17 ± 0.29 | 4.58 ± 1 |
| AATTTA | 1.65 ± 0.69 | 1.63 ± 0.14 | 2.33 ± 0.76 |
| CCCCAT | 1.7 ± 1.5 | 3.312 ± 0.011 | 4.95 ± 1.3 |
| CGTTAT | 4.04 ± 1 | 5.58 ± 1.3 | 8.08 ± 3.4 |
| GTGTCG | – | – | 0.804 ± 0.49 |
| TACTTT | 3.77 ± 1.4 | 4.69 ± 0.54 | 6.8 ± 3.1 |
| TTCGTC | 3.53 ± 1.4 | 4.55 ± 1 | 6.81 ± 3.2 |
| CCCTGC | 2.87 ± 1.4 | 3.39 ± 0.2 | 5.06 ± 1.6 |
| GACCTC | 2.41 ± 0.81 | 2.49 ± 0.041 | 3.63 ± 0.74 |
| TTTCAA | 2.81 ± 1.9 | 2.95 ± 0.37 | 4.9 ± 2.3 |
| ACCTAC | 3.44 ± 1.2 | 4.53 ± 0.77 | 5.77 ± 2.1 |
| CGTCAT | 2.843 ± 0.013 | 4.98 ± 1.9 | 6.96 ± 3.1 |
| GGTCAA | 0.981 ± 0.11 | 1.45 ± 0.14 | 1.83 ± 1.1 |
| AGTTAC | 3.18 ± 1.6 | 5.31 ± 0.22 | 7.26 ± 2.7 |
| CTTAAC | 2.53 ± 1.3 | 2.52 ± 0.82 | 3.93 ± 1.3 |
| CATCCC | 2.17 ± 1.8 | 2.06 ± 1.1 | 1.96 ± 0.22 |
| AGACGT | – | – | 1.98 ± 1.9 |
| ATTCCT | 1.97 ± 0.65 | 2.19 ± 0.27 | 2.93 ± 1.1 |
| TATTAC | 3.92 ± 1.1 | 5.68 ± 0.93 | 7.86 ± 3.4 |
| CCCACT | 1.87 ± 1.1 | 1.27 ± 0.14 | 2.79 ± 0.067 |
| TTCGTG | – | 0.287 ± 0.27 | 2.01 ± 0.17 |
| AACAAA | 3.32 ± 2.3 | 3.9 ± 0.11 | 5.24 ± 1.1 |
| GGCTAA | 2.12 ± 0.85 | 2.32 ± 0.78 | 3.19 ± 0.8 |

| Sequence | relative kcat/Km [1] | relative kcat/Km [2] | relative kcat/Km [3] |
| --- | --- | --- | --- |
| CTTGTG | – | – | 0.748 ± 0.26 |
| CCCCGC | 2.14 ± 1.4 | 2.8 ± 0.83 | 4.54 ± 1.6 |
| TCCCGC | 4.31 ± 2.6 | 5.2 ± 0.32 | 7.32 ± 3.2 |
| ACGACA | 1.74 ± 0.19 | 1.62 ± 0.86 | 1.9 ± 0.45 |
| CTCTAA | 4.48 ± 1.2 | 6.21 ± 1.1 | 8.82 ± 3.7 |
| AACAAC | 2.99 ± 0.85 | 3.22 ± 0.17 | 4.45 ± 1.8 |
| ATGAAG | 0.588 ± 0.19 | 0.919 ± 0.16 | 1.85 ± 0.42 |
| TGGCGG | 0.44 ± 0.28 | – | 0.962 ± 0.067 |
| TGACAC | 3.63 ± 1.5 | 4.21 ± 0.43 | 5.94 ± 2.2 |
| GCTTAA | 1.72 ± 1 | 2.36 ± 0.11 | 3.64 ± 0.66 |
| TCCCAT | 4.48 ± 2.4 | 5.74 ± 1 | 8.73 ± 3.7 |
| ATCGCG | 2.62 ± 1.1 | 1.7 ± 0.89 | 3.07 ± 0.91 |
| CTAGAC | 1.95 ± 0.33 | 3.27 ± 0.96 | 4.19 ± 2.1 |
| GACTCG | 1.8 ± 1.4 | 1.87 ± 0.13 | 3.21 ± 0.58 |
| CCTCCT | 2.08 ± 1.7 | 1.23 ± 0.17 | 1.29 ± 0.79 |
| TTGCTA | 2.11 ± 1.3 | 1.43 ± 0.11 | 2.24 ± 0.7 |
| CCATAA | 3.55 ± 1.6 | 2.67 ± 0.37 | 3.58 ± 0.78 |
| GCACGT | – | – | 0.727 ± 0.1 |
| TACAAG | 1.6 ± 0.23 | 2.38 ± 0.42 | 4.49 ± 1.9 |
| ATTACA | 2.55 ± 1.5 | 2.08 ± 0.14 | 2.94 ± 1.2 |
| GATTGG | – | – | 0.409 ± 0.2 |
| GAACAG | – | 0.667 ± 0.64 | 1.66 ± 0.19 |
| CTCGCG | 2.22 ± 1.4 | 1.19 ± 1.2 | 3.19 ± 1 |
| CCTTTA | 1.51 ± 0.63 | 1.47 ± 0.27 | 2.25 ± 0.99 |
| GTCATC | 4.03 ± 1.8 | 5.36 ± 1.2 | 8.03 ± 3.5 |

| Sequence | relative kcat/Km [1] | relative kcat/Km [2] | relative kcat/Km [3] |
| --- | --- | --- | --- |
| ACAAAC | 1.92 ± 1.6 | 1.88 ± 1.1 | 2.42 ± 0.36 |
| GACTGC | 3.44 ± 0.14 | 3.38 ± 0.99 | 4.88 ± 1.6 |
| TTGTTC | 1.96 ± 0.092 | 2.08 ± 0.17 | 3.27 ± 1.5 |
| TACCGA | 2.83 ± 0.7 | 4.89 ± 1.1 | 7.04 ± 2.7 |
| GTTCAA | 2.59 ± 1.7 | 3.08 ± 0.83 | 4.21 ± 1.5 |
| CATTAC | 4.77 ± 1.5 | 5.16 ± 0.98 | 7.24 ± 2.8 |
| TCCTGG | 0.344 ± 0.27 | 0.715 ± 0.34 | 1.15 ± 1.1 |
| GGGTGC | 0.876 ± 0.24 | 0.837 ± 0.025 | 1.04 ± 0.35 |
| TGATTA | 2.2 ± 0.59 | 2.91 ± 0.12 | 3.73 ± 1.7 |
| GGACAA | 0.879 ± 0.43 | 1.34 ± 0.47 | 2.59 ± 0.96 |
| GTCTTA | 4.14 ± 1.1 | 5.78 ± 0.74 | 7.65 ± 2.9 |
| TATTGC | 3.74 ± 1.7 | 4.4 ± 0.4 | 6.68 ± 3.2 |
| GGCTTC | 0.513 ± 0.13 | 1.31 ± 0.14 | 1.7 ± 0.44 |
| CCCTTG | – | – | 1.42 ± 0.67 |
| TTCGCT | 2.88 ± 1.4 | 3.06 ± 0.21 | 4.56 ± 1.4 |
| TTCGCC | 4.66 ± 1.2 | 6.09 ± 1.6 | 9.48 ± 3.8 |
| TACCTT | 2.52 ± 0.33 | 3.78 ± 0.62 | 5.64 ± 2.6 |
| ACGCGA | 2.19 ± 0.79 | 1.29 ± 0.1 | 2.07 ± 0.28 |
| TTCGAA | 5.32 ± 1.2 | 7.22 ± 2.3 | 10.3 ± 4.3 |
| TAATCG | – | 0.624 ± 0.13 | 1.73 ± 0.43 |
| GTCAAT | 3.17 ± 0.8 | 4.56 ± 1.9 | 7.14 ± 3.8 |
| GATAAA | 1.84 ± 0.48 | 2.34 ± 0.5 | 3.8 ± 1.4 |
| CACAGT | – | – | 1.95 ± 1.9 |
| CGCTAA | 3.07 ± 0.43 | 3.99 ± 1.2 | 5.96 ± 2.3 |
| TTTCAC | 3.76 ± 1.6 | 4.95 ± 0.89 | 6.83 ± 2.6 |

Reference: the supplement of paper PMC9433436
